Source: the supplement of paper PMC6992640
± gives the standard deviation of the averaged measurements.

Key:
Assay in all cases: cell viability (% of vehicle); higher = less cytotoxic
HCI01 [1] = cells of a triple-negative basal-like breast cancer xenograft; conditions: 1 µM; 72 h
UCD52 [2] = cells of a triple-negative basal-like breast cancer xenograft; conditions: 1 µM; 72 h
WHIM2 [3] = cells of a triple-negative basal-like breast cancer xenograft; conditions: 1 µM; 72 h
WHIM30 [4] = cells of a triple-negative basal-like breast cancer xenograft; conditions: 1 µM; 72 h
HCI01 [5] = conditions: 10 µM; 72 h
HCI03 = cells of an ER-positive luminal breast cancer xenograft; conditions: 10 µM; 72 h
HCI09 = cells of a triple-negative luminal androgen receptor type breast cancer xenograft; conditions: 10 µM; 72 h
HCI11 = cells of an ER-positive luminal breast cancer xenograft; conditions: 10 µM; 72 h
HCI13 = cells of an ER-positive luminal breast cancer xenograft; conditions: 10 µM; 72 h
HCI16 = cells of a triple-negative basal-like breast cancer xenograft; conditions: 10 µM; 72 h
UCD52 [6] = conditions: 10 µM; 72 h
WHIM2 [7] = conditions: 10 µM; 72 h
WHIM30 [8] = conditions: 10 µM; 72 h

Compound	cell viability (HCI01 [1])	cell viability (UCD52 [2])	cell viability (WHIM2 [3])	cell viability (WHIM30 [4])	cell viability (HCI01 [5])	cell viability (HCI03)	cell viability (HCI09)	cell viability (HCI11)	cell viability (HCI13)	cell viability (HCI16)	cell viability (UCD52 [6])	cell viability (WHIM2 [7])	cell viability (WHIM30 [8])
C#Cc1cccc(Nc2ncnc3cc(OCCOC)c(OCCOC)cc23)c1 [Erlotinib]	62.6	59.8	53.7	65	79.4 ± 26	73.6	63.7 ± 8.2	74.2	72.7 ± 3.5	81.1	67.82 ± 0.58	47.9 ± 9	107 ± 4.9
CC(C)CC(NC(=O)C(NC(=O)c1cccc(-c2ccccc2)n1)C(C)O)B(O)O (stereo not drawn)	55.2	25	132	22.5	76.8 ± 10	93.4	15.8 ± 2	171	40.5 ± 10	82.8	66 ± 0.77	42.8 ± 3.3	93.3 ± 3.5
CCN(CC)CCNC(=O)c1c(C)[nH]c(C=C2C(=O)Nc3ccc(F)cc32)c1C [Sunitinib]	81.1	73	66	86.7	106 ± 39	134	71.8 ± 35	134	–	125	61.8 ± 3.4	104 ± 68	37.9 ± 7.1
